The term inhibition denotes the change of the read-out against control, counted positive when it falls.

From PubChem BioAssay come the findings set out here.

Where “and” joins values, the source holds several entries; their conditions need not be identical. Equal entries are not always repeated. Results filed as inconclusive are left out. For part of these data: Entries with a potency or affinity are not part of this list. Calls of active or inactive are those of the source. Unless noted, how the calls were made is not given here.

Assay [1] is described as follows: polyglutamine-triggered caspase-3 activation inhibitors, cell-based (AID 1583). As to conditions: polyglutamine-induced caspase-3 activation, cell assay; stronger effect = higher value;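 tested at 10 µM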.
A short description of assay [2]: suppressors of polyQ aggregation in yeast, 75Q-TubU reporter (AID 1593). The following applies: Yeast 75Q polyglutamine aggregation reporter.
A short description of assay [3]: rescue of polyQ-huntingtin neuronal dysfunction in worms, whole organism, C. elegans mechanosensory neurons, N-terminal huntingtin (AID 1599). The following applies: touch response, stronger effect = higher value.
The nature of assay [4]: inhibitors of mitochondrial cytochrome c release, biochemical, purified mitochondria (AID 1603).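 Further: mouse liver mitochondria challenged with calcium chloride; signal normalized to the plate average as 100%.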 As to conditions: stronger effect = lower value.
Assay [5] in a line: inhibitors of polyQ protein aggregation (AID 1604). As to conditions: polyglutamine-induced protein aggregation inhibition assay; stronger effect = higher value; tested at 2.5 µM.
Assay [6] is described as follows: enhancers of glutamate uptake in motor neurons, MN-1 cell line (AID 1612).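 Further: tested at 1 µM final; 0% = mean of DMSO vehicle wells on each plate; positive means more glutamate uptake than control and negative means less.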 As to conditions: MN-1 motor neuron cells, stronger effect = higher value.
Assay [7] in a line: reducers of polyQ inclusions in PC12 cells, cell-based, NGF-treated PC12, GFPQ80 (AID 1614).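 Further: lower means fewer inclusions and 0 means no inclusions at all.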 The following applies: PC12 NGF-treated GFP-polyQ80 inclusion reduction.
A short description of assay [8]: suppressors of polyglutamine aggregation in yeast, 75Q-TubH (AID 1616). As to conditions: S. cerevisiae 75Q-TubH polyglutamine aggregation suppression; stronger effect = higher value.
A short description of assay [9]: circadian clock period modulators, cell-based, LOPAC library, luminescence reporter (AID 2774).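 Further: values are relative to mean of DMSO wells on each plate.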 The following applies: circadian reporter cells, at 7 µM, actives lie on both sides.
The nature of assay [10]: hESC survival regulators, cell-based (AID 493140).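 Further: cells exposed to compounds for four days before counting.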 The following applies: human embryonic stem cell survival screen; stronger effect = higher value.
The target of assay [11] is ATP-dependent translocase ABCB1 (Homo sapiens) (UniProt P08183). Put plainly: MDR1 (ABCB1) efflux transporter inhibition, cell-based (AID 377; in the data active means fluorescence slope change above about 50%). The following applies: MDR1-expressing cells, fluorescent substrate accumulation slope; stronger effect = higher value; concentration not given here.
Sequence of ATP-dependent translocase ABCB1 (Homo sapiens) (P08183 whole entry, looked up): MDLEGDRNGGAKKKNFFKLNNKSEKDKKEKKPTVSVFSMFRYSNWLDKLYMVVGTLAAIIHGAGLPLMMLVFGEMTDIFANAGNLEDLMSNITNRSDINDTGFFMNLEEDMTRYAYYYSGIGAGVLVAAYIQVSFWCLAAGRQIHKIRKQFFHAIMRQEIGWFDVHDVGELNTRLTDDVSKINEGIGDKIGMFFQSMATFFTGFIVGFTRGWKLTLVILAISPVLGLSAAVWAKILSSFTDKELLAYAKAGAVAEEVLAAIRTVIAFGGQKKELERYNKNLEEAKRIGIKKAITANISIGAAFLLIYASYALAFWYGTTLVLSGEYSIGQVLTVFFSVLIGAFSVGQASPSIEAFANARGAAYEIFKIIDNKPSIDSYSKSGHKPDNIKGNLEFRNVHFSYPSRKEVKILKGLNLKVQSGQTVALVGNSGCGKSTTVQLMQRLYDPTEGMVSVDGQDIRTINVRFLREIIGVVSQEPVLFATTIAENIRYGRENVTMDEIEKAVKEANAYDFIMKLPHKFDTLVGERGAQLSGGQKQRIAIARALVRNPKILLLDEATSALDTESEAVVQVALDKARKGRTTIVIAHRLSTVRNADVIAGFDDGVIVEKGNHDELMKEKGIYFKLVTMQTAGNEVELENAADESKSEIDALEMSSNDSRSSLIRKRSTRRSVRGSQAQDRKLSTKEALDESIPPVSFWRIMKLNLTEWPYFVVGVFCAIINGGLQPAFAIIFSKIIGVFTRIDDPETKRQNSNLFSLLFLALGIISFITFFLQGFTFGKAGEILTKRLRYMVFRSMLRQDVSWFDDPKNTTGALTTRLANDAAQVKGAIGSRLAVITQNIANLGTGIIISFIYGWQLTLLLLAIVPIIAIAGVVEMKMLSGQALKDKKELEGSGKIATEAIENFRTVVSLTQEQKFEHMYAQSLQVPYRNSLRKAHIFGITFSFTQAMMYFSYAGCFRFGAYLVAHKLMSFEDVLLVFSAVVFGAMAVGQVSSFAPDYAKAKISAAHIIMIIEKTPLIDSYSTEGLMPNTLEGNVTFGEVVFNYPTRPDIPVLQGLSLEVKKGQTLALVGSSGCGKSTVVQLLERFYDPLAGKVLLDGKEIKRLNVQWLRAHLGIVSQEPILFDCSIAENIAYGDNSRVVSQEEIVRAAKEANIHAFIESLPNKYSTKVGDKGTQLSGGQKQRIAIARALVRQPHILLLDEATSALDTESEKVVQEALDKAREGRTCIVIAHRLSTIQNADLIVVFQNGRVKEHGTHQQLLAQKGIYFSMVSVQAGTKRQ

As to `CN1CCN(CC(=O)N2c3ccccc3C(=O)Nc3cccnc32)CC1`, in [1], the inhibition came to 9.26%. Besides, in [2], the score was 1.57. The rescue above control in assay [3] came to 18.8. For the same compound, in assay [4], the cytochrome c release ratio worked out at 1.27. For the same compound, the inhibition of aggregation in assay [5] was 63.5%. For the same compound, in assay [6], the glutamate uptake change was -10.6%. The compound also came in with an inclusion score in assay [7] of 2.5. The compound also had an aggregation suppression score in [8] of 1.19. Further, in assay [9], the period change was 0.09 h (inactive). In addition, the survival in assay [10] is 8.33 (inactive).

Regarding `NNc1nncc2ccccc12`, in assay [11], the fluorescence slope change is 71.4% (active). Also, the inhibition in assay [1] amounted to 24%. Also, the score in [2] turned out to be 1.45. Moreover, the rescue above control in [3] is -2.16. The cytochrome c release ratio in assay [4] turned out to be 0.9. In [5], the inhibition of aggregation was -30.3%. In addition, in assay [6], the glutamate uptake change was found to be 4.84%. This compound also displayed an inclusion score in assay [7] of 2. The aggregation suppression score in assay [8] worked out at 1.4. In addition, the period change in assay [9] is 0.12 h (inactive). The survival in assay [10] is 18.2 (inactive).

In the case of `C[N+](C)(C)CCCCCC[N+](C)(C)C`, in assay [1], the inhibition was 1.59%. The same compound came in with a score in assay [2] of 1.14. Besides, the rescue above control in assay [3] was -10.3. Also, the cytochrome c release ratio in assay [4] was determined as 0.92. The inhibition of aggregation in [5] came to 72.2%. Also, the glutamate uptake change in assay [6] was determined as 11.7%. The compound further yielded an inclusion score in [7] of 2. The aggregation suppression score in [8] turned out to be 1.28. Moreover, the period change in assay [9] is -0.005 hour (inactive) and -0.2 hour (inactive). Besides, the survival in assay [10] is 12.8 (inactive).

Take `O=C1CC2(CCCC2)CC(=O)N1CCCCN1CCN(c2ncccn2)CC1`: the fluorescence slope change in assay [11] was 65.3% (active). In addition, in assay [1], the inhibition was -0.71%. Besides, in [2], the score amounted to 1.18. The same compound gave a rescue above control in assay [3] of 1.91. The cytochrome c release ratio in assay [4] was found to be 1.06. For the same compound, the inhibition of aggregation in [5] is 48.3%. Further, the glutamate uptake change in assay [6] stood at 15.2%. The compound also returned an inclusion score in [7] of 2. In assay [8], this compound returned an aggregation suppression score of 1.24. Moreover, in assay [9], the period change was -0.08 h (inactive). Also, the survival in assay [10] was 4 (inactive).

For `C[N+]1(CCCCC[N+]2(C)CCCC2)CCCC1`, the inhibition in assay [1] was -38.1%. In [2], this compound gave a score of 1.14. Also, in assay [3], the rescue above control is 1.54. In addition, the cytochrome c release ratio in [4] was 0.89. In addition, in assay [5], the inhibition of aggregation amounted to 49%. Also, the glutamate uptake change in assay [6] stood at 1.85%. The inclusion score in assay [7] was found to be 2. In assay [8], this compound yielded an aggregation suppression score of 1.31. Further, the period change in [9] was 0.04 h (inactive). Moreover, the survival in assay [10] was 22.2 (inactive).

Turning to `CC(=O)OCC1=C(C(=O)O)N2C(=O)[C@@H](NC(=O)Cc3cccs3)[C@H]2SC1`, in assay [11], the fluorescence slope change is 2.1% (inactive). For the same compound, in assay [1], the inhibition was 11.1%. The compound further showed a score in assay [2] of 1.29. This compound also displayed a rescue above control in [3] of -1.7. For the same compound, the cytochrome c release ratio in assay [4] came out at 0.78. Further, the inhibition of aggregation in assay [5] was -17.5%. In [6], the glutamate uptake change turned out to be 0.12%. In assay [7], this compound registered an inclusion score of 2. Besides, the aggregation suppression score in assay [8] turned out to be 1.47. The period change in assay [9] is 0.04 h (inactive). Also, the survival in assay [10] is 7.08 (inactive).

As to `CCCOc1ccccc1-c1nc2n[nH]nc2c(=O)[nH]1`, the fluorescence slope change in assay [11] was 11.9% (inactive). Besides, the inhibition in assay [1] is -7.12%. Moreover, the score in assay [2] turned out to be 0.63. Moreover, the rescue above control in assay [3] is 1.11. Besides, the cytochrome c release ratio in [4] is 0.54. The inhibition of aggregation in [5] worked out at 18.4%. For the same compound, the glutamate uptake change in assay [6] is -4.8%. In [7], the inclusion score was found to be 2. For the same compound, the aggregation suppression score in assay [8] came to 1.1. In addition, the period change in [9] is -0.2 h (inactive). The survival in assay [10] is 9.92 (inactive).

For `C[C@](N)(Cc1ccc(O)c(O)c1)C(=O)O`, the fluorescence slope change in assay [11] was 52.1% (active). Moreover, in assay [1], the inhibition is 10.4%. In addition, in assay [2], the score is 1.25. In addition, the rescue above control in assay [3] amounted to 10.7. In addition, in assay [4], the cytochrome c release ratio is 1.01. Moreover, the inhibition of aggregation in assay [5] was 31.7%. Further, the glutamate uptake change in assay [6] amounted to 33%. The same compound showed an inclusion score in [7] of 2. The compound further showed an aggregation suppression score in assay [8] of 1.39. The period change in assay [9] was -0.07 h (inactive). Besides, the survival in [10] was 3.58 (inactive).

With `NCCCCCC(=O)O`, the inhibition in [1] is -5.51%. The same compound displayed a score in assay [2] of 1.37. This compound showed a rescue above control in assay [3] of 1.88. In addition, the cytochrome c release ratio in [4] amounted to 1.36. The inhibition of aggregation in [5] was 75.6%. Besides, the glutamate uptake change in [6] was -5.97%. Moreover, in [7], the inclusion score was 2. In assay [8], this compound came in with an aggregation suppression score of 1.27. The period change in assay [9] was 0.065 h (inactive). The survival in [10] is 2 (inactive).

For `C=CCc1ccccc1OCC(O)CNC(C)C` (configuration not stated), in assay [11], the fluorescence slope change is 80.3% (active). In addition, the inhibition in [1] is 3.86%. The compound further displayed a score in [2] of 1.39. In assay [3], the rescue above control was determined as 6.88. Further, the cytochrome c release ratio in assay [4] turned out to be 1.44. Further, the inhibition of aggregation in [5] is 14.3%. Moreover, the glutamate uptake change in assay [6] was -6.27%. Moreover, the inclusion score in [7] is 2. Also, the aggregation suppression score in [8] is 1.42. For the same compound, the period change in assay [9] was 0.15 h (inactive). Besides, in assay [10], the survival is 7.25 (inactive).

For the compound `CCO/C([O-])=N/c1c[n+](N2CCOCC2)no1`, the inhibition in assay [1] is -3.16%. In assay [2], this compound displayed a score of 1.13. This compound also registered a rescue above control in assay [3] of 3.21. The cytochrome c release ratio in assay [4] was 0.83. Moreover, in assay [5], the inhibition of aggregation was found to be 36.6%. Moreover, the glutamate uptake change in assay [6] stood at 3.92%. In assay [7], the inclusion score was found to be 2. In addition, the aggregation suppression score in assay [8] worked out at 1.23. Moreover, in [9], the period change was 0.065 h (inactive). Besides, in assay [10], the survival is 4.75 (inactive).

Consider `CCC1(C)CC(=O)NC1=O` (configuration not stated), for which, in assay [1], the inhibition turned out to be 3.06%. This compound registered a score in [2] of 1.25. The compound also came in with a rescue above control in assay [3] of 1.02. Moreover, the cytochrome c release ratio in assay [4] is 1.3. Besides, the inhibition of aggregation in [5] was found to be 4.76%. Further, the glutamate uptake change in [6] was -2.95%. Moreover, the inclusion score in assay [7] was found to be 2. Further, the aggregation suppression score in assay [8] came out at 1.06. Further, the period change in assay [9] was 0.01 h (inactive). Moreover, the survival in [10] was 28.8 (inactive).

Regarding `O=C(O)c1cccnc1Nc1cccc(C(F)(F)F)c1`, in [1], the inhibition was 18.6%. This compound returned a score in assay [2] of -0.01. The compound also had a rescue above control in assay [3] of 7.18. The cytochrome c release ratio in [4] was 0.87. For the same compound, the inhibition of aggregation in assay [5] is -18.2%. The glutamate uptake change in assay [6] stood at 6.09%. The same compound yielded an inclusion score in assay [7] of 1. The aggregation suppression score in assay [8] was 0.0604. In [9], the period change was 0.085 h (inactive). In addition, the survival in [10] was 22.6 (inactive).

On to `CCn1cc(C(=O)O)c(=O)c2cc(F)c(N3CCNC(C)C3)c(F)c21` (configuration not stated), for which the inhibition in [1] is -6.75%. The compound further yielded a score in assay [2] of 1.15. In [3], this compound gave a rescue above control of 3.68. Also, the cytochrome c release ratio in assay [4] turned out to be 1.13. Further, in assay [5], the inhibition of aggregation was 80.3%. In addition, the glutamate uptake change in assay [6] was -4.22%. This compound also came in with an inclusion score in assay [7] of 2. In [8], this compound returned an aggregation suppression score of 1.06. Further, the period change in assay [9] was -0.015 h (inactive). Further, the survival in assay [10] was 17.1 (inactive).

On to `CN1CCC(=C2c3ccccc3CC(=O)c3sccc32)CC1`, for which, in assay [11], the fluorescence slope change is 20.2% (inactive). The inhibition in assay [1] was determined as 9.78%. In assay [2], this compound had a score of 1.65. The compound further came in with a rescue above control in [3] of 1.84. Besides, in assay [4], the cytochrome c release ratio is 1.14. The inhibition of aggregation in [5] is 57.6%. Moreover, the glutamate uptake change in assay [6] amounted to 0.39%. Also, the inclusion score in assay [7] is 2. Further, the aggregation suppression score in [8] was 1.2. In addition, the period change in assay [9] was -0.04 h (inactive). The survival in [10] was 5.83 (inactive).

`Cc1nnc(SCC2=C(C(=O)O)N3C(=O)[C@@H](NC(=O)Cn4cnnn4)[C@H]3SC2)s1`: in [11], the fluorescence slope change is -6.8% (inactive). The inhibition in assay [1] is 0.61%. In addition, the score in [2] came out at 1.27. In assay [3], this compound yielded a rescue above control of 4.54. In addition, in assay [4], the cytochrome c release ratio amounted to 0.92. In [5], the inhibition of aggregation is 13.4%. Also, in assay [6], the glutamate uptake change was 0.76%. The inclusion score in [7] is 2. In assay [8], this compound gave an aggregation suppression score of 1.05. The period change in assay [9] was -0.065 h (inactive). For the same compound, in assay [10], the survival was 2.58 (inactive).

Regarding `Nc1c2c(nc3ccccc13)CCCC2O` (configuration not stated), the inhibition in assay [1] came out at 19.1%. The score in [2] worked out at 1.04. For the same compound, the rescue above control in assay [3] was -4.39. Moreover, the cytochrome c release ratio in assay [4] was 0.96. For the same compound, the inhibition of aggregation in [5] turned out to be 59.1%. Moreover, the glutamate uptake change in assay [6] was determined as 6.03%. In assay [7], this compound showed an inclusion score of 2. The aggregation suppression score in assay [8] was 0.587. Besides, the period change in [9] is 0.15 h (inactive).
